Here are results for eleven compounds from PubChem BioAssay (NCATS).

In assay [1] the target is Rap guanine nucleotide exchange factor 3 (Homo sapiens) (UniProt O95398). Put plainly: Confirmatory qHTS for antagonist of cAMP-regulated guanine nucleotide exchange factor 3 (EPAC1) (AID 1645880). Further: nearly all actives have a fitted effect of over 55% in size. Further: potency means the concentration at half of the fitted maximal effect.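 On activity, negative = inhibition: plate controls were DMSO only for no effect and full effect of the ATA control for full effect.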 The settings on record: EPAC1 Rap1B-BODIPY-GDP exchange, fluorescence; activity, negative = inhibition: at 115 µM (top of the series). In short, it runs like this: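 Released BODIPY-GDP fluoresces less than Rap1-bound BODIPY-GDP; the signal is followed at 480/540 nm at 5-min intervals over 30 min, after 5 min at room temperature. Reactions contain 100 nM EPAC1, 250 nM RAP1B-BODIPY-GDP and 50 uM GDP; results are normalized to ATA and DMSO.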
Rap guanine nucleotide exchange factor 3 (Homo sapiens), sequence (O95398 whole entry, looked up): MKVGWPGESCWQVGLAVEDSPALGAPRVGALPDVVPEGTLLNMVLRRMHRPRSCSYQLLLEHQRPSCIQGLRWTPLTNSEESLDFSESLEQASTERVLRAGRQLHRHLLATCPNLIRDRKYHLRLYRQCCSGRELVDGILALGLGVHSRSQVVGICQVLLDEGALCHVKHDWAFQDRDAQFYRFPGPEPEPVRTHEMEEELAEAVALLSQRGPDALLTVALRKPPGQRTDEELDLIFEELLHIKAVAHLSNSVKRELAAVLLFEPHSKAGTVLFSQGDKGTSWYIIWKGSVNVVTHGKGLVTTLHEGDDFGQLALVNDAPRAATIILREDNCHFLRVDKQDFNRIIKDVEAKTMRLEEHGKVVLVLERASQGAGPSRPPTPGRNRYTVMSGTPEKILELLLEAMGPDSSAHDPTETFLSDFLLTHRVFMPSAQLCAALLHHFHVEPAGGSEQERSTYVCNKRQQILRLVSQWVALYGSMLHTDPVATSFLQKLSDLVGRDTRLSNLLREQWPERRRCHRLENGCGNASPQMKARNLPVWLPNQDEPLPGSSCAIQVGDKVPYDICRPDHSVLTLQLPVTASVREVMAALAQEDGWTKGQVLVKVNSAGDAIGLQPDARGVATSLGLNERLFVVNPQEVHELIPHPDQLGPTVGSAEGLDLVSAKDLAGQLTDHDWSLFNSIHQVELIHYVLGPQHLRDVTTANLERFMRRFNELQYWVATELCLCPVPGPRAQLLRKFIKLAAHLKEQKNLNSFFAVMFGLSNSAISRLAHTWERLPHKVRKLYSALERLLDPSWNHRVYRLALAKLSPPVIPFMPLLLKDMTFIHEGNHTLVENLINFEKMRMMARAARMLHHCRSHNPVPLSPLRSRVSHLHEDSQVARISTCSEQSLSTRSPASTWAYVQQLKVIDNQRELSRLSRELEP

For assay [2] the target is unchanged. Put plainly: Confirmatory qHTS for agonist of cAMP-regulated guanine nucleotide exchange factor 3 (EPAC1) (AID 1645881). Further: nearly all actives have a fitted effect of over 75% in size. Further: potency means the concentration at half of the fitted maximal effect.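 On activation: EPAC1 catalysed release of BODIPY-GDP from Rap1B seen as fluorescence loss; 100% = effect of cAMP agonist control.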 Background: qHTS replaces the single test concentration by a dilution series.
For assay [3], the target named is Rap guanine nucleotide exchange factor 4 (Homo sapiens) (UniProt Q8WZA2). As to the kind of experiment: Confirmatory qHTS for agonist of cAMP-regulated guanine nucleotide exchange factor 4 (EPAC2) (AID 1645884). Further: nearly all actives have a fitted effect of over 65% in size. Further: potency means the concentration at half of the fitted maximal effect.
Rap guanine nucleotide exchange factor 4 (Homo sapiens), sequence (Q8WZA2 whole entry, looked up): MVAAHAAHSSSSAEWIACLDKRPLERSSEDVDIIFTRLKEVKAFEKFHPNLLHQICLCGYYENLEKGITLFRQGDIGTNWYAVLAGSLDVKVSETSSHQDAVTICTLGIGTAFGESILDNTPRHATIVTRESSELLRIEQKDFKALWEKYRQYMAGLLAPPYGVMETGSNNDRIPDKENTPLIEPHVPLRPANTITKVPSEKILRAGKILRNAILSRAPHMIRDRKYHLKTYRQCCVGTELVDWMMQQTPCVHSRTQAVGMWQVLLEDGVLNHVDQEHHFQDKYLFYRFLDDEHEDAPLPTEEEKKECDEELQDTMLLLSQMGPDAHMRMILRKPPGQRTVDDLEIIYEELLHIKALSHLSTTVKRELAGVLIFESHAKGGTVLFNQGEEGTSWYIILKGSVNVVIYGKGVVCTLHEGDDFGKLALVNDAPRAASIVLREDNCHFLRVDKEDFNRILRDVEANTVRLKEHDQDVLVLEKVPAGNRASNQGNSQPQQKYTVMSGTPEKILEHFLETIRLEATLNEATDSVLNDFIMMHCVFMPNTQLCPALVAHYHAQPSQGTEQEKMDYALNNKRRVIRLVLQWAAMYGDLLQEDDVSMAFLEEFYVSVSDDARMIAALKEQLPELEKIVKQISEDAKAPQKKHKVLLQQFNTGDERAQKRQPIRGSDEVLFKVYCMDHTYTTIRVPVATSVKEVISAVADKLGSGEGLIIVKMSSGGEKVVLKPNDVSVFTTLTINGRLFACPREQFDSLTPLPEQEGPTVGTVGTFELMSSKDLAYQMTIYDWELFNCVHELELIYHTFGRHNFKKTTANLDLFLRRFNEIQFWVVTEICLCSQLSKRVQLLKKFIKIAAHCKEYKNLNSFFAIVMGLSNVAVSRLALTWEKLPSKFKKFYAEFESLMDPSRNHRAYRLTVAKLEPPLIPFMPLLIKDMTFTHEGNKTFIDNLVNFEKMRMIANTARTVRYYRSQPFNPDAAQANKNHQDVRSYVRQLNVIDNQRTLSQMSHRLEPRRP
For assay [4] the target is unchanged. Put plainly: Confirmatory qHTS for antagonist of cAMP-regulated guanine nucleotide exchange factor 4 (EPAC2) (AID 1645885). Further: nearly all actives have a fitted effect of over 25% in size. Further: potency means the concentration at half of the fitted maximal effect.
Assay [5] deals with Rap guanine nucleotide exchange factor 3 (Homo sapiens) (UniProt O95398). Put plainly: Counterscreen qHTS for agonist of cAMP-regulated guanine nucleotide exchange factor 3 (EPAC1) (AID 1645889). Further: nearly all actives have a fitted effect of over 40% in size. Further: potency means the concentration at half of the fitted maximal effect. On activation: % of control where 0% means no effect. In short, it runs like this:
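Rap1B-BODIPY-GDP 250 nM + GDP 50 uM; cpds 7-pt, final 9.74 nM–152 uM (activator mode) or from 7.32 nM upwards (inhibitor mode); RT; FI 480/540 nm at 5 and 30 min, then ± cAMP, reread.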

In assay [6] the target is Lysosomal acid glucosylceramidase (Homo sapiens) (UniProt P04062). Put plainly: Glucocerebrosidase-p2 (AID 348; in the data active means potency below about 10 µM; further: potency means the concentration at half of the fitted maximal effect). Conditions: purified GBA, blue fluorogenic substrate, 40 min. In short, it runs like this: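 Normal human glucocerebrosidase (0.2 nM) with blue fluorogenic substrate (80 uM final) in citrate/phosphate pH 5.9 with 10mM sodium taurocholate, 0.01% tween-20; 40 min RT, NaOH/glycine stop; fluorescence Ex 365/Em 440; AC50 from a titration from 0.6 nM upwards.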
Lysosomal acid glucosylceramidase (Homo sapiens), sequence (P04062 whole entry, looked up): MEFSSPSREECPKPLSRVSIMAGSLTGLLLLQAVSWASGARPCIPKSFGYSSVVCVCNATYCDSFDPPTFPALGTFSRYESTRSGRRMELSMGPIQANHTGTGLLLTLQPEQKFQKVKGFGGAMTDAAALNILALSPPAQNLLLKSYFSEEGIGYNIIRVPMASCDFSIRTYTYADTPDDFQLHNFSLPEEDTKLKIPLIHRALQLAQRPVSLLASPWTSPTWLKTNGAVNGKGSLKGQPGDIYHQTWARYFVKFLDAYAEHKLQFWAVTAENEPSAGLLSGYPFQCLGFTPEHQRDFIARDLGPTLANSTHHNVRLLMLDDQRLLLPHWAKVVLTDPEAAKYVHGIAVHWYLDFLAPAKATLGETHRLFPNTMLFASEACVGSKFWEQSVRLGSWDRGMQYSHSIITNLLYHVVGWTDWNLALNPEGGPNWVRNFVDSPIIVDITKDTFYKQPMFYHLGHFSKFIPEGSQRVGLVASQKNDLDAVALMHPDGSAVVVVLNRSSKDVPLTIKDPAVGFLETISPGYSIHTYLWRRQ

Assay [7] is described as follows: AP1 Signaling Pathway (AID 357; active means well fitted curve in either direction with a large enough effect, not every such curve was filed as active; further: on the % scale 0 is the no-effect control and ±100 the full control effect). Conditions: ME-180 (cervical carcinoma) AP-1-bla reporter, EGF-induced, beta-lactamase ratio, 5 h; at 7.69 µM (top of the series) unless noted. In short, it runs like this: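 Modulation of EGF-driven AP-1 transcription was assessed with a beta-lactamase reporter in ME-180 cells. Compound and EC50 EGF were co-incubated 5 hours at 37 °C before 2.5-hour CCF4 loading at room temperature and dual-emission reading.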

Assay [8] addresses Cytochrome P450 1A2 (Homo sapiens) (UniProt P05177). Put plainly: p450-cyp1a2 (AID 410; calls by dose curve; further: potency means the concentration at half of the fitted maximal effect). The method in brief:
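O-Demethylation of luciferin 6' methyl ether by human CYP1A2 is monitored as luciferase luminescence. Substrate sits at Km (100uM); enzyme is 20nM. Values are scaled to 57 uM furafylline as maximal inhibition.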

Assay [9] is described as follows: NFAT Signaling Pathway (AID 444; active means well fitted curve in either direction with a large enough effect, not every such curve was filed as active;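 further: carbachol stimulus at about its EC50 of 1 µM final; on the % scale 0 is the no-effect control and ±100 the full control effect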). Conditions: Jurkat NFAT-bla M1, carbachol, beta-lactamase ratio, 5 h; at 7.69 µM (top of the series) unless noted. The method in brief: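 Read-out: CCF4 FRET ratio (460 nm/530 nm) after 1 h RT dye loading, used for %activity and AC50 from titration series. Cells: Jurkat NFAT-β-lactamase/M1 line, treated with compound plus 1 uM carbachol for 5 h, 37 °C.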

Assay [10] can be described thus: Stat Signaling Pathway (AID 446; active means well fitted curve in either direction with a large enough effect, not every such curve was filed as active;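 further: ME-180 cervical cancer cells given 40 pM IL-6 alongside compound; SIE-controlled beta-lactamase reporter measured as 460/530 nm FRET emission ratio; on the % scale 0 is the no-effect control and ±100 the full control effect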). The method in brief: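 Emission at 460 and 530 nm (excitation 405 nm) reports SIE-controlled beta-lactamase in ME-180 cells. Cells received compound with 40 pM IL-6 for 5 hrs at 37 C; data scaled between 300 pM IL-6 and 125 nM JAK-inhibitor controls.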
In assay [11] the target is Glucocorticoid receptor (Homo sapiens) (UniProt P04150). As to the kind of experiment: GR-EFC Redistribution (AID 451; calls by dose curve; further: potency means the concentration at half of the fitted maximal effect). Conditions: CHO-K1 GR-EFC translocation, beta-gal luminescence, 2 h. The method in brief:
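Translocation of GR-ED fusion to nuclear EA restores b-gal, read by luminescence after 1 h room-temperature detection. Engineered CHO-K1 biosensor cells, 1,000/well, exposed 2 h at 37 C to titrations up to 46 uM final.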

Assay [12] has as its target Mitogen-activated protein kinase 10 (Mus musculus) (UniProt Q61831). As to the kind of experiment: JNK3 AlphaScreen Assay (AID 530; active means well fitted curve in either direction with a large enough effect, not every such curve was filed as active;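 further: kinase came from lysate of stimulated human HepG2 cells; signal reports phosphorylation of biotinylated GST-cJun 1-79 at Ser73 with 10 µM ATP; on the % scale 0 is the no-effect control and ±100 the full control effect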). The method in brief:
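qHTS titrations with 15 min compound pre-incubation before adding ATP (10 uM final). Read-out: AlphaScreen of Ser73-phosphorylated biotin-GST-cJun using HepG2 lysate JNK3 activated by IL-1β and TNFα.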

Assay [13] concerns the target Cytochrome P450 2C9 (Homo sapiens) (UniProt P11712). As to the kind of experiment: qHTS Assay for Inhibitors and Substrates of Cytochrome P450 2C9 (AID 883). Further: potency means the concentration at half of the fitted maximal effect; nearly all actives have a fitted effect of over 60% in size. In short, it runs like this: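 Turnover of Luciferin-H (100uM, KM) by 10nM human CYP2C9 was measured over 60 min at 37C with NADPH regeneration; inhibitors and some substrates reduce luminescence. Data normalized to sulphaphenazole 57uM.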

In assay [14] the target is Cytochrome P450 3A4 (Homo sapiens) (UniProt P08684). As to the kind of experiment: qHTS Assay for Activators of Cytochrome P450 3A4 (AID 885). Further: nearly all actives have a fitted effect of over 65% in size. The method in brief: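 Activators are scored by enhanced luminescence from CYP3A4 conversion of luciferin-PPXE (25uM, equal to KM) to luciferin, after 60 min at RT with an NADPH-regenerating system.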
Cytochrome P450 3A4 (Homo sapiens), sequence (P08684 whole entry, looked up): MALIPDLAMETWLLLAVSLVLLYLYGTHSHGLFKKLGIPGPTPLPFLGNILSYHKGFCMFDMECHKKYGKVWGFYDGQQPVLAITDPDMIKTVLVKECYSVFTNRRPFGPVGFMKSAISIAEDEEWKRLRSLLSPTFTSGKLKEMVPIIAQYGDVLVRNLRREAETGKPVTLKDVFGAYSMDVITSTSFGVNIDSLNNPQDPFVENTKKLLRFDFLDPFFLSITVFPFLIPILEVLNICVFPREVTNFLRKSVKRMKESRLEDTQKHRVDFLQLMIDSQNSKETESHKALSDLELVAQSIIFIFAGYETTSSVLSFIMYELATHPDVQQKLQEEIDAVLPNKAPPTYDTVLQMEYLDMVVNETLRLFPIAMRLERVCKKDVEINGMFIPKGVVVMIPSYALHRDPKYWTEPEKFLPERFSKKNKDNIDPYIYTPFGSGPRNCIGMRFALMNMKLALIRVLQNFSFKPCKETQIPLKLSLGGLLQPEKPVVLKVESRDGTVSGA
Assay [15] has as its target Tumor susceptibility gene 101 protein (Homo sapiens) (UniProt Q99816). As to the kind of experiment: qHTS Assay for Iinhibitors of HIV-1 Budding by Blocking the Interaction of PTAP/TSG101: Hit Validation (AID 651600). Further: nearly all actives have a fitted effect of over 70% in size. Further: potency means the concentration at half of the fitted maximal effect. The method in brief: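 Measuring PTAP–Tsg101 interaction by FP: protein at 10 uM and fluorescent peptide at 50 nM (final), buffer 10 mM HEPES pH 7.5 with 0.15 M NaCl, 3 mM EDTA, 0.1 mM TCEP, 0.01% Tween 20; 20 min incubation, r.t.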

Assay [16] has as its target Glucocorticoid receptor (Homo sapiens) (UniProt P04150). As to the kind of experiment: GR-GFP Redistribution (AID 450;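 active means compounds whose dose series gives a full or clear partial fitted curve of increased nuclear translocation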; further: potency means the concentration at half of the fitted maximal effect). Conditions: U2OS GR-GFP nuclear translocation, laser cytometry, 2 h.
Assay [17] concerns the target 3',5'-cyclic-AMP phosphodiesterase 4B (Homo sapiens) (UniProt Q07343). Put plainly: qHTS Assay for Inhibitors of PDE-IV (AID 607; active means well fitted activation curve with a large enough effect in the main read-out, with a control signal flat, not every such curve was filed as active; further: % of control where 0% means no effect). In short, it runs like this: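 The readout is membrane depolarisation from a cAMP-sensing CNG channel, detected with a potential dye at ex 535/em 590. Cells were HEK293-derived (endogenous PDE-IV) at 1000 cells/well, titrated up to 22.9 uM final.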

Assay [18] addresses Cytochrome P450 3A4 (Homo sapiens) (UniProt P08684). As to the kind of experiment: qHTS Assay for Inhibitors and Substrates of Cytochrome P450 3A4 (AID 884). Further: potency means the concentration at half of the fitted maximal effect; nearly all actives have a fitted effect of over 50% in size. In short, it runs like this:
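Luminescent readout of luciferin produced by CYP3A4 (20 nM) dealkylation of Luciferin-PPXE, 25 uM (its KM). NADPH-driven reaction ran 60 min at RT after 10 min compound preincubation; data scaled to 57 uM ketoconazole as 100% inhibition.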

The structures appear in SMILES notation. Unmarked numbers belong to inactive results. Results filed as inconclusive are left out. Activity calls are given as the source filed them. Unless noted, the call rests on the fitted dose curve; in most records, active means well fitted curve in the direction sought with a large enough effect; inconclusive means small, poorly fitted or top-dose-only effect, or another doubt; inactive means no such curve, though single readings can be large; an effect the other way counts as inactive or inconclusive.

Tumor susceptibility gene 101 protein (Homo sapiens), sequence (Q99816 whole entry, looked up): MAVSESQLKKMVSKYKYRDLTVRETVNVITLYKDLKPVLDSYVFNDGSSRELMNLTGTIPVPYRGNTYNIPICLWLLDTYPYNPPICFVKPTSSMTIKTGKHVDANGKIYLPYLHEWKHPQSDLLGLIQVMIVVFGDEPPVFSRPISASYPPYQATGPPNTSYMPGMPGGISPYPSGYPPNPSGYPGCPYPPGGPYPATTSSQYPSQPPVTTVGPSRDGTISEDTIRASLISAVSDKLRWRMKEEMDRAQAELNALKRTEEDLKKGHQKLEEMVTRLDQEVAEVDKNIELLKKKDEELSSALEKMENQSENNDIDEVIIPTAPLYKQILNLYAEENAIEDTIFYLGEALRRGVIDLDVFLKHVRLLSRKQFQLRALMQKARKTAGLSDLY
Glucocorticoid receptor (Homo sapiens), sequence (P04150 whole entry, looked up, the tested form may be a part): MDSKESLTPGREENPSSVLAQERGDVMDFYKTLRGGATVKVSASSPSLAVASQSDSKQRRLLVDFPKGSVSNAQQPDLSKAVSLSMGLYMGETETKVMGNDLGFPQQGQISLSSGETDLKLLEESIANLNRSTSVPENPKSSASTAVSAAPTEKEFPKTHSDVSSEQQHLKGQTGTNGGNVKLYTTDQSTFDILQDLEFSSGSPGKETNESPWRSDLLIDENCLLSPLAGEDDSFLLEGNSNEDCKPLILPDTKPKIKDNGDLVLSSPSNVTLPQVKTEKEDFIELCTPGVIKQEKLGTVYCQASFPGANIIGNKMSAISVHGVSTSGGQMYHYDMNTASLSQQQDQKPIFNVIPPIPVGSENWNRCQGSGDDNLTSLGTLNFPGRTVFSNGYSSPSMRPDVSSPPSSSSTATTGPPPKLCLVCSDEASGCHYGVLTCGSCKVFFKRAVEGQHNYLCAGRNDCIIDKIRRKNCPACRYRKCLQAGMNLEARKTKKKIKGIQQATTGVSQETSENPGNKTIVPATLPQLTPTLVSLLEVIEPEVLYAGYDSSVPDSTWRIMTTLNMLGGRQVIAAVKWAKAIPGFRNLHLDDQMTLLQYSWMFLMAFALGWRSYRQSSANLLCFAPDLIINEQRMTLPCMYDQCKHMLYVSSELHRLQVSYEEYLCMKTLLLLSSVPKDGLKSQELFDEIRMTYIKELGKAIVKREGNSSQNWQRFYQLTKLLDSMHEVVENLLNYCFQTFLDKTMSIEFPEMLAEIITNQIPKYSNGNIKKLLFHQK
Cytochrome P450 1A2 (Homo sapiens), sequence (P05177 whole entry, looked up): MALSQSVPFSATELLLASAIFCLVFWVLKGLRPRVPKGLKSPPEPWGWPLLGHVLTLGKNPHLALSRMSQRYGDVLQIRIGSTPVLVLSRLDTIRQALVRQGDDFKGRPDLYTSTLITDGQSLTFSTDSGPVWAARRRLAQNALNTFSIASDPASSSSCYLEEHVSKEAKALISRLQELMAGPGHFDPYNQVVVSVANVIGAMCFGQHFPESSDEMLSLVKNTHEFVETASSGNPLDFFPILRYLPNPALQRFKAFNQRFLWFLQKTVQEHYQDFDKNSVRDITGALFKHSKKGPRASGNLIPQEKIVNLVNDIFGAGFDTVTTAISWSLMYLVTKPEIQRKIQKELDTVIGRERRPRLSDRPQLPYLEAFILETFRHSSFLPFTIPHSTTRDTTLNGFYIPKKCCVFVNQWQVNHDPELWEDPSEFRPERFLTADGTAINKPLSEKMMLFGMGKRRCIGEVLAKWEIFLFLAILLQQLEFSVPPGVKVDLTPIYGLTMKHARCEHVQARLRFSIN

Take `CCOC(=O)c1c(-c2ccc(-c3ccccc3)cc2)csc1NC(=O)CCC(=O)O`: the Potency in assay [1] was 42.6 µM (active). Besides, the Potency result in assay [2], in [3], in assay [4] and in assay [5] was “inactive” throughout.

For `CSc1ccc(C2C(C(=O)c3ccco3)=C(O)C(=O)N2c2nnc(SC)s2)cc1` (stereo unspecified), the Potency in assay [1] was 33.8 µM (active); in [4] it was 19 µM (active). In addition, the Potency entry in assay [2], in [3] and in assay [5] was “inactive” throughout.

For the compound `Cn1c(N)c(C(=O)COC(=O)CCOc2ccc(C(C)(C)C)cc2)c(=O)n(C)c1=O`, the Potency entry in [1], in [2], in assay [3], in assay [4] and in assay [5] was “inactive” throughout.

As for `O=C(c1cnccn1)N1CCC[C@@]2(CCN(c3cccc(-c4ccccc4)c3)C2)C1`, the Potency was greater than 11.4 µM in assay [6], 25.1 µM (active) in [8], greater than 46 µM in assay [11] and 7.94 µM (active) in assay [13]. Also, the activity change, negative = inhibition in assay [7] was -18.4%; in [9], 7.34%. Also, the compound was classed as inactive in assay [10] and in assay [14]. Also, the Potency result in [12], in assay [1], in assay [2], in assay [3] and in assay [4] was “inactive” throughout.

With `CCN1C(=O)c2cccc3c(N)ccc(c23)C1=O`, the Potency is 2.06 µM (active) in assay [15]; 100 µM (active) in [2]; 100 µM (active) in [3]; 75.7 µM (active) in [4]; 35.5 µM (active) in assay [5]. Besides, the Potency entry in assay [1] was “inactive”.

Regarding `Nc1ccc(-c2c3ccc(=O)cc-3oc3cc(O)ccc23)cc1C(=O)O`, the Potency in [15] was 23.1 µM (active); in [2], 50.1 µM (active); in [3], 100 µM (active); in assay [5], 50.1 µM (active). In addition, the Potency entry in assay [1] and in assay [4] was “inactive” each time.

`COc1ccc(CCNc2oc(-c3ccc(C)cc3)nc2C#N)cc1OC`: the Potency entry in [1], in assay [2] and in [4] was “inactive” in each case. The activation in [3] is 5.59% [at 17.1 µM, percent relative to cAMP agonist control]; in assay [5], 26.9% [at 30.8 µM].

As to `CCOC(=O)c1cnc2ccc(OC)cc2c1Nc1ccc(N2CCN(C)CC2)cc1`, the Potency entry in assay [15], in [1], in assay [2] and in assay [4] was “inactive” each time. The activation is 12.5% [at 17.1 µM, percent relative to cAMP agonist control] in assay [3] and 12.2% [at 30.8 µM] in assay [5].

For `COc1ccc(Oc2ncc3nc(CCc4ccccc4)c(=O)n(CCC#N)c3n2)cc1`, the Potency is greater than 11.4 µM in assay [6]; 6.31 µM (active) in assay [8]; greater than 9.22 µM in assay [16]; greater than 46 µM in assay [11]; 1.58 µM (active) in [18]. Further, the activity change, negative = inhibition in assay [9] is 3.1%. Moreover, the compound was called inactive in [10] and in assay [14]. Moreover, the Potency result in assay [12], in [17], in [1], in assay [2], in [3] and in assay [4] was “inactive” each time.

Consider `O=C1OC(c2ccccc2)Sc2ccccc21` (stereo unspecified), for which the Potency entry in assay [1], in [2] and in [4] was “inactive” throughout. Moreover, the activation in [3] is 4.47% [at 17.1 µM, percent relative to cAMP agonist control]; in assay [5], -3.76% [at 30.8 µM].

`Oc1ccc2ccc3cccc[n+]3c2c1`: the Potency is 4.11 µM (active) in [15], 112 µM (active) in assay [2], 100 µM (active) in assay [3] and 39.8 µM (active) in assay [5]. Further, the Potency result in assay [1] and in assay [4] was “inactive” in each case.
